# Experimental data: PubChem BioAssay AID1530 (NMMLSC, 2009)
# Hit rate of the full screen: of about 290,000 compounds, about 1,000 (0.34%) were called active. No stated cut-off is given here; in the data, active means percent response above about 24% (passing the limit was not always enough); inactive means the rest. Only a selection was taken, and actives are over-represented in it overall.
# Test system: MEKK2 (MAP3K2) mutant PB1 domain binding to MEK5, human
# Assay: MEK5 binding signal on mutant MEKK2 PB1, primary screen, biochemical, multiplex bead flow cytometry, Alexa488-MEK5 (AID 1530)
# Conditions: at 10 µM, stronger effect = higher value
row,Compound,percent response
1,CN(C)CCCNC(=O)c1cc(C(=O)Cc2ccc(Cl)cc2)c[nH]1,27% (active)
2,O=[N+]([O-])c1ccc2nc(-c3ccccn3)[nH]c2c1,-17% (inactive)
3,O=C1N[C@H](Cc2ccccc2)C(=O)N[C@H]1Cc1cn(S(=O)(=O)c2ccccc2)c2ccccc12,2% (inactive)
4,O=C(CC1SCCNC1=O)Nc1ccc(Cl)c(Cl)c1 (stereo not given),174% (active)
5,CN(C(=O)CN1C(=O)CCSc2ccc(S(=O)(=O)N3CCCC3)cc21)c1ccccc1,1% (inactive)
6,CC1CCCCN1C(=O)Cn1c(=O)oc2cc(S(=O)(=O)N3CCCCC3)ccc21 (stereo not given),2% (inactive)
7,O=C(Nc1cccnc1)c1ccc(Cl)cc1[N+](=O)[O-],2% (inactive)
8,CC(C)CC(=O)N1CCN(Cc2ccccc2Br)CC1,24% (active)
9,Cc1nc(-c2ccccc2)sc1C1(C)CC(c2cccnc2)=NO1 (stereo not given),-3% (inactive)
10,O=C(Nc1ccc(Cl)cn1)c1ccc2c(c1)OCCO2,-5% (inactive)
11,COc1ccc(CCNC(=O)C2CCCN2C(=O)Nc2ccccc2)cc1OC (stereo not given),5% (inactive)
12,COc1ccc(S(=O)(=O)/N=C2\C=C(NS(=O)(=O)c3ccccc3)C(=O)c3ccccc32)cc1,-2% (inactive)
13,CCOc1cc(CN2CCN(C(=O)CC(C)C)CC2)ccc1OC,2% (inactive)
14,NS(=O)(=O)c1ccc2nc(NC(=O)C3=COCCO3)sc2c1,-4% (inactive)
15,CCCNC(=O)COc1coc(CN2CCN(Cc3ccccc3)CC2)cc1=O,10% (inactive)
16,CCOc1ccc(NC(=O)CCCCCN2C(=O)[C@@H]3Cc4ccccc4CN3C2=O)cc1,0% (inactive)
17,Cc1cccc(NC(=O)Cc2ccc(Br)cc2)n1,4% (inactive)
18,Cc1cccc(Nc2nc(NCCO)nc(N3CCCC3)n2)c1,4% (inactive)
19,Cc1ccc(N(CC(=O)NC2CCCCC2)C(=O)CCCC(=O)Nc2ccccn2)c(C)c1,1% (inactive)
20,COCCNC(=O)/C(C#N)=C/c1nc(N(C)C)n(-c2ccc(F)cc2)c1Cl,63% (active)
21,CC(=O)c1ccc(S(=O)(=O)N2CCN(c3nc4c(C)c(C)ccc4cc3C#N)CC2)cc1,1% (inactive)
22,CCCc1nnc(SCC(=O)N2C(C)CCCC2C)n1CC (stereo not given),1490% (active)
23,CCOc1ccccc1OCCCNCc1ccccc1,1% (inactive)
24,Nc1nonc1-n1nnc(C(=O)N/N=C/c2cc(Br)ccc2O)c1CSC1=NCCS1,8% (inactive)
25,Cn1c(=O)c2cc(S(=O)(=O)NCCC(=O)Nc3ccc(F)cc3F)ccc2n(C)c1=O,-8% (inactive)
